The text below walks through data of PubChem BioAssay.

Each structure is given as a SMILES string. Calls of active or inactive are those of the source.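 How the source made its calls: active means normalized viability below 100% at a tested concentration; inactive means the rest.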

One assay is described as follows: ovarian cancer cell viability with rucaparib, profiling panel, oncology-focused library, rucaparib conditional (AID 1508598). Conditions: patient-derived ovarian cancer cells, CellTiter-Glo viability, 144 h; at 0.0195 µM; OCI-P5x cells; without rucaparib; hits give low values.
`C/C(=C\c1csc(C)n1)[C@H]1C[C@@H]2O[C@]2(C)CCC[C@H](C)[C@H](O)[C@@H](C)C(=O)C(C)(C)[C@H](O)CC(=O)O1`: the viability was 16.3% (active).

`C/C(=C\c1csc(C)n1)[C@H]1C[C@@H]2O[C@@H]2CCC[C@H](C)[C@H](O)[C@@H](C)C(=O)C(C)(C)[C@H](O)CC(=O)O1`: the viability was 17% (active).

Regarding `CC(C)[C@@]12O[C@@H]1[C@@H]1O[C@]13[C@]1(O[C@@H]1C[C@@H]1C4=C(CC[C@@]13C)C(=O)OC4)[C@@H]2O`, the viability was 8.76% (active).

Still in this assay, the particulars now being: patient-derived ovarian cancer cells, CellTiter-Glo viability, 144 h; at 0.0781 µM; OCI-C5x cells; with rucaparib 10 µM; hits give low values; 100% = cells with rucaparib alone.
Take `C/C(=C\c1csc(C)n1)[C@H]1C[C@@H]2O[C@]2(C)CCC[C@H](C)[C@H](O)[C@@H](C)C(=O)C(C)(C)[C@H](O)CC(=O)O1`: the viability is 35.3% (active).

For `C/C(=C\c1csc(C)n1)[C@H]1C[C@@H]2O[C@@H]2CCC[C@H](C)[C@H](O)[C@@H](C)C(=O)C(C)(C)[C@H](O)CC(=O)O1`, the viability is 29.4% (active).

On to `CC(C)[C@@]12O[C@@H]1[C@@H]1O[C@]13[C@]1(O[C@@H]1C[C@@H]1C4=C(CC[C@@]13C)C(=O)OC4)[C@@H]2O`, for which the viability was 9.57% (active).

Staying with this assay, now noted: patient-derived ovarian cancer cells, CellTiter-Glo viability, 144 h; at 0.0781 µM; OCI-C5x cells; without rucaparib; hits give low values.
As to `C/C(=C\c1csc(C)n1)[C@H]1C[C@@H]2O[C@]2(C)CCC[C@H](C)[C@H](O)[C@@H](C)C(=O)C(C)(C)[C@H](O)CC(=O)O1`, the viability is 27.6% (active).

For `C/C(=C\c1csc(C)n1)[C@H]1C[C@@H]2O[C@@H]2CCC[C@H](C)[C@H](O)[C@@H](C)C(=O)C(C)(C)[C@H](O)CC(=O)O1`, the viability is 22.1% (active).

`CC(C)[C@@]12O[C@@H]1[C@@H]1O[C@]13[C@]1(O[C@@H]1C[C@@H]1C4=C(CC[C@@]13C)C(=O)OC4)[C@@H]2O`: the viability was 9.36% (active).

Staying with this assay, now noted: patient-derived ovarian cancer cells, CellTiter-Glo viability, 144 h; at 0.0781 µM; OCI-P5x cells; with rucaparib 20 µM; hits give low values; 100% = cells with rucaparib alone.
On to `C/C(=C\c1csc(C)n1)[C@H]1C[C@@H]2O[C@]2(C)CCC[C@H](C)[C@H](O)[C@@H](C)C(=O)C(C)(C)[C@H](O)CC(=O)O1`, for which the viability is 45.8% (active).

Turning to `C/C(=C\c1csc(C)n1)[C@H]1C[C@@H]2O[C@@H]2CCC[C@H](C)[C@H](O)[C@@H](C)C(=O)C(C)(C)[C@H](O)CC(=O)O1`, the viability was 57% (active).

With `CC(C)[C@@]12O[C@@H]1[C@@H]1O[C@]13[C@]1(O[C@@H]1C[C@@H]1C4=C(CC[C@@]13C)C(=O)OC4)[C@@H]2O`, the viability is 11.1% (active).

The assay is the same for the next values; noted with them: patient-derived ovarian cancer cells, CellTiter-Glo viability, 144 h; at 0.0781 µM; OCI-P5x cells; without rucaparib; hits give low values.
For the compound `C/C(=C\c1csc(C)n1)[C@H]1C[C@@H]2O[C@]2(C)CCC[C@H](C)[C@H](O)[C@@H](C)C(=O)C(C)(C)[C@H](O)CC(=O)O1`, the viability was 16.3% (active).

On to `C/C(=C\c1csc(C)n1)[C@H]1C[C@@H]2O[C@@H]2CCC[C@H](C)[C@H](O)[C@@H](C)C(=O)C(C)(C)[C@H](O)CC(=O)O1`, for which the viability is 17.9% (active).

For `CC(C)[C@@]12O[C@@H]1[C@@H]1O[C@]13[C@]1(O[C@@H]1C[C@@H]1C4=C(CC[C@@]13C)C(=O)OC4)[C@@H]2O`, the viability was 9.41% (active).

The assay is the same for the next values; noted with them: patient-derived ovarian cancer cells, CellTiter-Glo viability, 144 h; at 0.313 µM; OCI-C5x cells; with rucaparib 10 µM; hits give low values; 100% = cells with rucaparib alone.
On to `C/C(=C\c1csc(C)n1)[C@H]1C[C@@H]2O[C@]2(C)CCC[C@H](C)[C@H](O)[C@@H](C)C(=O)C(C)(C)[C@H](O)CC(=O)O1`, for which the viability is 40.6% (active).

Regarding `C/C(=C\c1csc(C)n1)[C@H]1C[C@@H]2O[C@@H]2CCC[C@H](C)[C@H](O)[C@@H](C)C(=O)C(C)(C)[C@H](O)CC(=O)O1`, the viability was 29.6% (active).

Regarding `CC(C)[C@@]12O[C@@H]1[C@@H]1O[C@]13[C@]1(O[C@@H]1C[C@@H]1C4=C(CC[C@@]13C)C(=O)OC4)[C@@H]2O`, the viability was 9.16% (active).

Still in this assay, the particulars now being: patient-derived ovarian cancer cells, CellTiter-Glo viability, 144 h; at 0.313 µM; OCI-C5x cells; without rucaparib; hits give low values.
Turning to `C/C(=C\c1csc(C)n1)[C@H]1C[C@@H]2O[C@]2(C)CCC[C@H](C)[C@H](O)[C@@H](C)C(=O)C(C)(C)[C@H](O)CC(=O)O1`, the viability is 35.3% (active).

As to `C/C(=C\c1csc(C)n1)[C@H]1C[C@@H]2O[C@@H]2CCC[C@H](C)[C@H](O)[C@@H](C)C(=O)C(C)(C)[C@H](O)CC(=O)O1`, the viability is 24% (active).

Turning to `CC(C)[C@@]12O[C@@H]1[C@@H]1O[C@]13[C@]1(O[C@@H]1C[C@@H]1C4=C(CC[C@@]13C)C(=O)OC4)[C@@H]2O`, the viability was 10.5% (active).

Staying with this assay, now noted: patient-derived ovarian cancer cells, CellTiter-Glo viability, 144 h; at 0.313 µM; OCI-P5x cells; with rucaparib 20 µM; hits give low values; 100% = cells with rucaparib alone.
On to `C/C(=C\c1csc(C)n1)[C@H]1C[C@@H]2O[C@]2(C)CCC[C@H](C)[C@H](O)[C@@H](C)C(=O)C(C)(C)[C@H](O)CC(=O)O1`, for which the viability was 44.8% (active).

Regarding `C/C(=C\c1csc(C)n1)[C@H]1C[C@@H]2O[C@@H]2CCC[C@H](C)[C@H](O)[C@@H](C)C(=O)C(C)(C)[C@H](O)CC(=O)O1`, the viability was 46.5% (active).

With `CC(C)[C@@]12O[C@@H]1[C@@H]1O[C@]13[C@]1(O[C@@H]1C[C@@H]1C4=C(CC[C@@]13C)C(=O)OC4)[C@@H]2O`, the viability is 12.1% (active).

The same assay, now with this note: patient-derived ovarian cancer cells, CellTiter-Glo viability, 144 h; at 0.313 µM; OCI-P5x cells; without rucaparib; hits give low values.
Consider `C/C(=C\c1csc(C)n1)[C@H]1C[C@@H]2O[C@]2(C)CCC[C@H](C)[C@H](O)[C@@H](C)C(=O)C(C)(C)[C@H](O)CC(=O)O1`, for which the viability was 15.9% (active).

`C/C(=C\c1csc(C)n1)[C@H]1C[C@@H]2O[C@@H]2CCC[C@H](C)[C@H](O)[C@@H](C)C(=O)C(C)(C)[C@H](O)CC(=O)O1`: the viability was 15.9% (active).

In the case of `CC(C)[C@@]12O[C@@H]1[C@@H]1O[C@]13[C@]1(O[C@@H]1C[C@@H]1C4=C(CC[C@@]13C)C(=O)OC4)[C@@H]2O`, the viability is 8.22% (active).

For orientation: viability means a read-out of living cells in per cent, often relative to untreated cells.
